Compounds without any hit were thinned out: in the full panel of roughly 83,000, 20% have a hit.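 Assay: single dose, 48 h. Readout: percent growth (0 = no net growth; negative = cell death). Active: <10.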 Unmarked numbers belong to inactive results. The source made the active and inactive calls.

The subject of the test is HL-60(TB) leukemia. Description: NCI-60 one-dose screen, 48 h (100 = growth as untreated, 0 = no growth, -100 = all killed). The following applies: 10 µM unless noted.
For the compound `Clc1ccc(-c2nnc(-c3cccc4ccccc34)o2)cc1`, the growth was 112%.
On to `COc1cc2c(/C=C3/C(=O)Nc4ccc(O)cc43)c(Cl)n(Cc3cc(OC)c(OC)c(OC)c3)c2cc1C`, for which the growth is -33.7% (active).
Next, `COc1cccc(-c2nc3sccn3c2-c2ccnc(NCCCNS(=O)(=O)c3c(Cl)cccc3Cl)c2)c1`: 17.9%.
Then `CC(C)C1CCC(C)C(O)C1` (centres undefined), with 103%; and `Cc1ccc2nc(-c3ccc(N=Cc4ccccc4O)cc3)sc2c1`, with 77.7%.
Turning to `COS(=O)(=O)CCN(CCOS(C)(=O)=O)S(C)(=O)=O`, the growth was 82.9%.
In the case of `CC/C=C\C/C=C\C[C@H](O)C/C=C1/C(=O)C=C[C@@H]1C/C=C\CCCC(=O)O`, the growth is 32.6%.
Consider `Cc1ccc(S(=O)(=O)NC(CCC(=O)Nc2ccc(Cl)cc2)C(=O)Nc2ccc(Cl)cc2)cc1` (centres undefined), for which the growth was 24.1%.
Next, `Cc1cc2ccccc2cn1`: 91.6%.
As for `COC(=O)[C@]12CCC(C)(C)C[C@H]1[C@H]1C(=O)C[C@@H]3[C@@]4(C)c5c([nH]c6ccccc6c5=O)C(C)(C)[C@@H]4CC[C@@]3(C)[C@]1(C)CC2`, the growth is 21.8%.
With `CCn1c(CN2CCN(Cc3ccccc3)CC2)nc2cc(NC(=O)c3cccs3)ccc21`, the growth was -51.2% (active).
Then `Clc1ccc(C(/C=C/c2sc(Cl)nc2Cl)=N/Nc2cc(Cl)cc(Cl)c2)cc1`, with 99.4%.
Next, `CN(C)c1ccc(-c2ccc3[nH]c(=O)nc(-c4ccccc4)c3c2)cn1`: 3.35% (active).
In the case of `CNc1ccc(-c2cc(=O)oc3ccc(Cl)cc23)cc1`, the growth is -13.5% (active).
